# Screens as filed in PubChem.
# A selection: hits, their analogues and other compounds. The true share with any hit is near 19%.
# TDP1 cell CPT: DT40-hTDP1 cell growth loss with CPT; chicken DT40 Tdp1-/-;hTDP1 cells + 20 nM CPT, ATP luminescence, 48 h; Potency, µM (series often up to 46.2 µM), hits mostly inhibitors; actives 12% (n = 420,000); further: nearly all actives have a fitted effect of over 55% in size
#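 Cell growth measured by CellTiter-Glo luminescence after a minimum 48 h, 37 C compound exposure with 20 nM CPT in Tdp1-knockout DT40 cells stably expressing hTDP1, seeded 400/well; qHTS titration format.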
# TDP1 cell noCPT: qHTS for Inhibitors of human tyrosyl-DNA phosphodiesterase 1 (TDP1): qHTS in cells in absence of CPT | DT40 Tdp1-/- hTDP1 cells, no CPT, ATP luminescence, 48 h | Potency, µM (top dose mostly 46.2 µM), hits mostly inhibitors | actives 15% (n = 420,000) | AID 686978, 2013; further: nearly all actives have a fitted effect of over 55% in size
#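 Camptothecin absent (DMSO only). Human TDP1-complemented DT40 knockout cells, 400 cells/well, 37 °C for minimum 48 hr; ATP measured via CellTiter-Glo, 30 min dark incubation, luminescence.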
# HepG2 viability: counter-screen for TGF-b inhibitors: cytotoxicity in HepG2 cells | Potency, µM (doses to about 46.1 µM), most hits filed as cytotoxic | actives 0.76% (n = 410,000) | HepG2 CAGA-GFP viability, ATP luminescence, 18 h
#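 CellTiter-Glo luminescence gave cytotoxicity after 18 hours at 37 degrees C. The cells were HepG2 CAGA-GFP in 1% FBS DMEM, stimulated with 500 pg/mL TGF-beta after compound addition. %Activity was normalised to no-cell wells (complete cell-killing) and DMSO (no toxicity), and curves were fitted and classified.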
# IL1B secr inh: blocks inflammasome-driven IL-1 beta release | activity change, % at 57.5 µM | actives 4.7% (n = 360,000) | THP-1 LPS/ATP IL-1B secretion, AlphaLISA, 16 h; hits give low values | AID 743279; in the data active means activity change below about -50%; inconclusive means mostly about -30% to -49%
#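 THP-1 cells pretreated 1 hr with compounds (up to 57.5 uM final), then stimulated with LPS (250 ng/mL final) plus ATP (1.25 mM final); secreted IL-1B measured by AlphaLISA after 16 hr, decreased signal indicating inhibition.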
# TGFb inhibitor: inhibitors of TGF-b signaling; actives 1.2% (n = 410,000); Potency, µM (titrated, usually from 46.1 µM), actives largely listed as inhibitors; HepG2 CAGA-GFP TGF-b/SMAD3 reporter, GFP fluorescence, 18 h; TGF-beta stimulated, 500 pg/mL final; further: nearly all actives have a fitted effect of over 65% in size
#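 Inhibition of TGF-beta-driven CAGA-GFP reporter expression in HEPG2 cells is measured by cellular GFP fluorescence after 18 h stimulation with 500 pg/mL recombinant TGF-beta in 1% FBS medium at 37 degrees C.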
# S-ASM inh: blocks human secretory acid sphingomyelinase; Potency, µM (top dose mostly 57.5 µM), actives largely listed as inhibitors; P17405; placental ASM, HMU-PC fluorogenic substrate, 60 min; actives 0.006% (n = 340,000)
# Target sequence (P17405 47-631 limits assumed): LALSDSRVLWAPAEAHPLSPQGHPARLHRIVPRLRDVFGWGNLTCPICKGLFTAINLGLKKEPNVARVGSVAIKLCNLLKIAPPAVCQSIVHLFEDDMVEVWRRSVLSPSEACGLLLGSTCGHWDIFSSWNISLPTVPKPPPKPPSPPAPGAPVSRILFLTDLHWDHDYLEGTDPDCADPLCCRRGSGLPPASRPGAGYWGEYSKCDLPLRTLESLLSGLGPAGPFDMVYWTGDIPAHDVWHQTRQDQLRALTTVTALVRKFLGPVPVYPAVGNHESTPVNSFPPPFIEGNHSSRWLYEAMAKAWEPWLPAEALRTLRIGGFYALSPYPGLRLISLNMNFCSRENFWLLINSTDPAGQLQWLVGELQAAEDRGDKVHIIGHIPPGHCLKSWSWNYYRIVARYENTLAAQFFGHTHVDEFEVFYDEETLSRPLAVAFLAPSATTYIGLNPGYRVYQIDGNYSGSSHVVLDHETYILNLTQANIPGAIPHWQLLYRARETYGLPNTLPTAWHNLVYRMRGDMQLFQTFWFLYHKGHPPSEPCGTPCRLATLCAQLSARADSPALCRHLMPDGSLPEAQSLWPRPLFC
#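 Human placenta-derived ASM enzyme was preincubated with compound for 10 minutes at room temperature, then given fluorogenic substrate HMU-PC0 (9 uM final) for 60 minutes at 37 °C; a pH 10 stop preceded fluorescence reading at Ex 386/Em 447 nm.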
# A number is an active result; – = inactive; ? = inconclusive; · = no result shown; ! = not confirmed by another sample. Unless noted, the call rests on the fitted dose curve; in most records, active means well fitted curve in the direction sought with a large enough effect; inconclusive means small, poorly fitted or top-dose-only effect, or another doubt; inactive means no such curve, though single readings can be large; an effect the other way counts as inactive or inconclusive.
SMILES,TDP1 cell CPT,TDP1 cell noCPT,HepG2 viability,IL1B secr inh,TGFb inhibitor,S-ASM inh
Cc1ccc(C(=O)NC2CCCC2)cc1S(=O)(=O)N1CCCCC1,–,–,–,–,–,–
O=S(=O)(c1ccc2c(c1)C(O)c1ccccc1CC2)C(F)(F)F (stereo unspecified),·,·,–,·,?,–
COc1ccc(S(=O)(=O)N2CCN(CCOc3ccccc3Cl)CC2)cc1OC,23µM,?,–,–,?,–
O=C(CSc1nnc(-c2ccccc2)c(-c2ccccc2)n1)Nc1ncc(Cl)cc1Cl,–,–,–,–,–,–
Cc1cc2nc(C3CCCCC3)c(Cc3ccccc3)n2c(C)c1Br,?,23µM,–,–,–,·
CCOc1cc(C(=O)OCc2cc(=O)n3nc(CC)sc3n2)cc(OCC)c1OCC,18µM,?,–,·,?,·
Clc1cccc(Cc2c(-c3ccco3)nc3ccc(Cl)cn23)c1,21µM,23µM,–,-59,18µM,·
CC1CCN(C2=NC(=O)/C(=C/c3cn(-c4ccccc4)nc3-c3cccc(S(=O)(=O)N(C)C)c3)S2)CC1,7.3µM,6.5µM,–,–,–,–
CC(/C=C/c1ccccc1F)=N\NC(=O)c1cccc(F)c1,?,18µM,–,–,–,–
Cc1ccc(-n2ncc3c(N4CCN(c5ccccc5)CC4)ncnc32)c(C)c1,5.8µM,4.6µM,–,-69,–,–
N#C/C(=C\c1c[nH]c2ccc(Br)cc12)c1ccccn1,?,21µM,–,-84,?,–
CC(C)c1ccc(/C=c2\sc3nc(-c4ccncc4)nn3c2=O)cc1,?,12µM,–,–,–,–
O=C(Nc1cccnc1)c1ccc(N2CCOCC2)c([N+](=O)[O-])c1,–,–,–,–,–,–
COc1cccc(Nc2nc(C(N)CCc3ccccc3)cs2)n1 (stereo unspecified),18µM,?,–,-87,?,·
CCCN1C(=O)c2ccccc2NC1c1cc(OC)c(OC)c(OC)c1 (stereo unspecified),–,–,–,–,–,–
COc1cc(C(=O)NCC(c2ccco2)N2CCc3ccccc3C2)cc(OC)c1OC (stereo unspecified),?,?,–,–,–,–
COc1ccc(C(CNC(=O)c2oc3ccc(C)cc3c2C)N2CCOCC2)cc1 (stereo unspecified),23µM,–,–,·,–,·
O=C(C1CCN(S(=O)(=O)c2cccs2)CC1)N1CCN(c2ccccc2F)CC1,–,?,–,·,?,·
Cc1cccc(OCC(=O)N(Cc2cccc(Cl)c2)Cc2ccco2)c1C,6.5µM,–,–,·,·,·
Cc1cccc(NC(=O)CN2C(=O)COc3ccc(Cl)cc32)c1C,–,–,–,–,–,–
Cc1ccc(Nc2nc(NCCO)nc(N3CCCC3)n2)cc1,·,·,–,·,–,–
CC(O)[C@@H]1NC(=O)[C@H](CCCCN)NC(=O)[C@@H](Cc2c[nH]c3ccccc23)NC(=O)[C@H](Cc2ccccc2)NC(=O)[C@@H](NC(=O)[C@H](N)Cc2ccccc2)CSSC[C@@H](C(=O)N[C@H](CO)[C@@H](C)O)NC1=O (stereo partly specified),–,–,·,·,·,·
COc1ccc(-n2nc(C(=O)NCc3ccc(F)cc3Cl)c3c4ccccc4n(C)c3c2=O)cc1Cl,–,–,–,·,?,·
CCN1C(=O)[C@H]2[C@H]3CN=C(SCc4ccccc4)N3[C@@](CC)(C(=O)OC)[C@H]2C1=O,–,?,–,–,–,–
COc1ccc(-c2noc(C3CCCN(S(=O)(=O)c4cccc(Cl)c4C)C3)n2)cc1OC (stereo unspecified),?,?,–,–,–,–
SMILES,TDP1 cell CPT,TDP1 cell noCPT,HepG2 viability,IL1B secr inh,TGFb inhibitor,S-ASM inh
Cc1ccc(NC(=O)Nc2cn(C)c(=O)c3ccccc23)c(Cl)c1,?,?,–,·,–,·
COc1cc2c(cc1OC)C(c1cccc(F)c1)CC(=O)N2 (stereo unspecified),–,?,–,–,–,–
CCCCCCCNC(=O)C1(CC2CC(c3ccccc3)=NO2)CCN(C(=O)OC(C)(C)C)CC1 (stereo unspecified),?,18µM,–,–,–,–
COc1ccc(-n2cnc3sc4c(c3c2=O)CCCC4)cc1,?,?,–,–,–,–
O=C(O)c1ccc(-c2nc(-c3ccccc3)c(-c3cccs3)[nH]2)cc1,–,–,–,–,–,–
O=C(NCc1ccccc1)C1=C[C@@H](c2coc3ccccc3c2=O)C[C@@H](OCc2ccc(CO)cc2)O1,10µM,9.2µM,–,–,–,–
CC(Oc1cccc(Cl)c1)C(=O)NNC(=O)c1cccnc1 (stereo unspecified),–,–,–,–,–,–
CCOc1ccc(NC(=O)C2CCCN(c3cnccn3)C2)cc1 (stereo unspecified),–,–,–,–,–,–
CCOc1ccc(NC(=O)Cn2c(C)cc3ccccc3c2=O)cc1,–,–,–,·,–,·
COC(=O)C1=C(C(=O)OC)[C@]2([C@H]3CCCCN[C@@H](Cc4ccccc4)C(=O)N3Cc3ccccc3)C=C[C@H]1O2,5.8µM,6.5µM,–,–,?,–
CC(C)N(C(=O)[C@H]1C[C@H](CC(=O)NCc2cccc(C(F)(F)F)c2)C(=O)N2CCc3c([nH]c4cc(-c5ccco5)ccc34)[C@]12C)C(C)C,?,?,–,-67.4,?,?
COCCNc1nc(-c2ccccc2CO)c2sc(-c3ccccc3)cc2n1,1.3µM,1.84µM,–,–,–,·
O=C(CSc1nc2[nH]ncc2c(=O)[nH]1)c1ccccc1,–,–,–,–,–,–
COC(=O)c1cccc(C23CC4(C2)[C@H](CN(C)[C@@H]4c2ccccc2)C3c2ccc(C(F)(F)F)cc2)c1 (stereo partly specified),?,?,–,–,–,–
CC(C)CN(C(=O)C1CCCC1)C1CCS(=O)(=O)C1 (stereo unspecified),–,–,–,–,–,–
Cc1nc(NC(=O)CSc2nnc(-c3ccccc3)c(-c3ccccc3)n2)c(Cl)cc1Cl,23µM,26µM,–,–,–,–
CCN(CC)S(=O)(=O)c1ccc2oc(C(=O)NC3CC3)c(C)c2c1,–,10.3µM,–,–,–,–
Cc1[nH]c(=S)c(C#N)c(C)c1CC(=O)c1ccc(Br)cc1,–,–,–,–,–,–
CCn1cc(S(=O)(=O)c2ccc(C)cc2C)c(=O)c2cc(F)c(N3CCCC3)cc21,?,?,–,·,?,·
Cc1ccc(S(=O)(=O)N2CCOCC2)cc1NC(=O)CN(C)CC(=O)Nc1cccc(F)c1,?,21µM,–,–,–,·
CCN(CC)CCSc1nnc2c3ccccc3n(Cc3ccccc3)c2n1,23.1µM,16.4µM,–,–,?,–
COc1cc2nc(Cl)nc(N3CCOCC3)c2cc1OC,?,?,–,–,?,–
COc1cc(N)c(Cl)cc1C(=O)OCC(=O)Nc1ccc(N2CCOCC2)cc1,–,–,–,–,–,–
